According to PubChem BioAssay:
Results with a measured potency or affinity are listed apart. Records with an inconclusive call do not appear. The source made the active and inactive calls.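 The calls were made as follows, unless noted: active = falling signal with fitted half-maximal potency no higher than twice the top valid tested dose; inconclusive = poor fit quality, or flat fit spanning -70% to -30%; inactive = potency over limit, rising signal, or flat fit inside 30%.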

How the values were obtained:
[1] = fungal growth arrest, C. neoformans – Alamar Blue, cherry-picks, dose response (AID 686998)
[2] = viability loss in HepG2 hepatoma cells – cell-based, cherry-picks, set 2, cytotoxicity control, dose response (AID 687002;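 active = a dose-response fit showing signal loss, with half-maximal concentration no higher than twice the top tested dose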)
[3] = viability loss in HeLa cells – cell-based, ATP luminescence, cherry-pick samples, cytotoxicity control, dose response (AID 687004;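 active = a fitted half-maximal concentration no higher than twice the top valid tested dose, with signal falling as cells die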)

Measured: outcome

O=C(Cc1ccccc1)N[C@H]1C=C[C@@H](CC(=O)N2CCOCC2)O[C@@H]1CO
inactive: all assays above

CC(C)CC#Cc1cnc2c(c1)C(=O)N([C@H](C)CO)C[C@H](C)[C@@H](CN(C)Cc1cccc(F)c1)O2
inactive: all assays above

COc1ccc(NC(=S)NCc2ccc(Cl)cc2)c(OC)c1
inactive: all assays above

COc1ccc(S(=O)(=O)N[C@H]2C=C[C@H](CC(=O)N3CCC(Cc4ccccc4)CC3)O[C@@H]2CO)cc1
inactive: all assays above

C[C@H]1CN([C@@H](C)CO)C(=O)c2cc(-c3ccc(F)cc3)cnc2O[C@@H]1CN(C)CC1CCCCC1
inactive: all assays above

Cc1noc(C)c1S(=O)(=O)Nc1ccc2c(c1)CC(=O)N([C@H](C)CO)C[C@H](C)[C@H](CN(C)S(=O)(=O)c1cccs1)O2
inactive: all assays above

N#Cc1ccc(C23CC4(C2)[C@H](CN(Cc2ccc(C(F)(F)F)cc2)[C@@H]4c2ccccc2)C3c2ccc(C(F)(F)F)cc2)cc1 (some centres not stated)
inactive: all assays above

Cc1cccc(C)c1NC(=O)C1CCCN1C(=O)NCc1ccccc1 (configuration not stated)
inactive: all assays above

O=C(NC(=S)Nc1cccc(F)c1)c1cccc([N+](=O)[O-])c1
inactive: all assays above

CC(C)NC(=O)N(C)C[C@H]1OCCCC[C@H](C)Oc2ccc(NC(=O)c3ccccc3)cc2C(=O)N([C@@H](C)CO)C[C@@H]1C
inactive: all assays above

COCCNC(=O)C[C@@H]1C[C@H]2c3cc(NC(=O)C4CCOCC4)ccc3O[C@H]2[C@H](CO)O1
inactive: all assays above

COc1ccccc1CNC(=S)NCc1ccc(Cl)cc1
inactive: all assays above

C[C@@H]1CCCCO[C@H](CN(C)C(=O)CCCN(C)C)[C@@H](C)CN([C@H](C)CO)C(=O)c2cc(NC(=O)Cc3ccccc3)ccc2O1
inactive: all assays above

CO[C@@H]1CN(C)C(=O)c2cc(NS(=O)(=O)c3cccc(C)c3)ccc2OC[C@@H](C)NC[C@H]1C
inactive: all assays above

CCCN1C[C@H](C)[C@@H](OC)CN(C)C(=O)c2cc(NC(=O)c3cccc(F)c3)ccc2OC[C@@H]1C
inactive: all assays above

CCCC(=O)N1CCC1(C)C(=O)Nc1ccc(C)cc1 (configuration not stated)
inactive: all assays above

CCCC(=O)Nc1ccc2c(c1)C(=O)N(C)C[C@H](OC)[C@@H](C)CN(C(=O)c1cccnc1)[C@@H](C)CO2
inactive: all assays above

CCC(=O)N(C)C[C@@H]1Oc2cc(C#CC(C)(C)O)ccc2S(=O)(=O)N([C@H](C)CO)C[C@H]1C
inactive: all assays above

CCCC(C)(C)C(=O)N1CCC1(C)C(=O)Nc1ccc(C)cc1 (configuration not stated)
inactive: all assays above

C[C@H](CO)N1C[C@H](C)[C@H](CN(C)Cc2ccccc2)OCCCC[C@H](C)Oc2ccc(NS(=O)(=O)c3cccs3)cc2C1=O
inactive: all assays above

C[C@@H]1CN([C@@H](C)CO)C(=O)Cc2cc(NC(=O)c3ccncc3)ccc2O[C@H]1CN(C)Cc1ccncc1
inactive: all assays above

C[C@H](CO)N1C[C@H](C)[C@H](CN(C)C(=O)Nc2cccc3ccccc23)Oc2ccc(NC(=O)Cc3ccccc3)cc2CC1=O
inactive: all assays above

C[C@H]1CN([C@@H](C)CO)S(=O)(=O)c2ccc(Br)cc2O[C@@H]1CN(C)C(=O)CCN1CCCCC1
inactive: all assays above

C[C@H]1CN([C@@H](C)CO)C(=O)c2ccccc2-c2ccccc2CO[C@H]1CN(C)S(=O)(=O)c1cccc(C#N)c1
inactive: all assays above

Cc1cccc(C)c1NC(=O)CN(C)C(=O)C1CC1C (configuration not stated)
inactive: all assays above

COc1cccc(NC(=O)N2C[C@H](O)COC[C@H]3O[C@@H](CC(=O)NCc4ccccc4F)CC[C@@H]32)c1
inactive: all assays above

C[C@@H]1CN([C@H](C)CO)S(=O)(=O)c2ccc(C#C[C@@H](C)O)cc2O[C@@H]1CN(C)Cc1ccncc1
inactive: all assays above

Cc1ccc(S(=O)(=O)N[C@H]2C=C[C@@H](CC(=O)N3CCC(Cc4ccccc4)CC3)O[C@H]2CO)cc1
inactive: all assays above

CNC[C@@H]1OCCCC[C@@H](C)Oc2ccc(NC(=O)Nc3ccc4c(c3)OCO4)cc2C(=O)N([C@H](C)CO)C[C@@H]1C
inactive: all assays above
